Laboratory results published in PubChem BioAssay AID1259415 (National Center for Advancing Translational Sciences (NCATS), 2018).
Out of some 410,000 compounds screened, about 18,000 (4.4%) were called active. Not shown: some 7% with an inconclusive outcome. For the sample, actives were picked, then their nearest neighbours and some compounds at random. Unmarked numbers belong to inactive results. Cut-off read from the data, not from the text of the source: active = activity change below about -60%; inconclusive = no clear call, values can overlap the other calls; inactive = above about -39%.

experiment: qHTS Assay for inhibitors of the human cytomegalovirus (HCMV); settings: HFF cells, HCMV-luciferase reporter, 72 h; at 57.5 µM; hits give low values
Method in brief: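 Inhibition of viral replication was scored as loss of reporter luminescence in HFFs infected with HCMV-luciferase (MOI 1 PFU/cell) for 72 h; compounds tested at 2 doses, normalized to buffer and Salinomycin controls.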
% is set by controls: 0 for no effect and ±100 for the full control effect.

Row | Compound | activity change, negative = inhibition
1 | CC1=C(C)CC(C(=O)NNC(=O)c2csc3c2CCC(C(C)(C)C)C3)C(C(=O)O)C1 (configuration not stated) | 35%
2 | O=C(NCC(c1ccc(Cl)cc1)N1CCOCC1)c1ccccc1F (configuration not stated) | 1.34%
3 | Cc1cc(C)cc(NC(=O)Cc2csc(C)n2)c1 | 53.8%
4 | O=C(Nc1cccc(-c2nc3ccccc3o2)c1)c1cccc(Br)c1 | -11.9%
5 | Cc1ccc2nc(COc3cccc(NC(=O)c4ccccc4Cl)c3)cc(=O)n2c1 | 0.182%
6 | CCOC(=O)c1ccc(NC(=O)Cn2c(=O)n(-c3ccc(C)cc3)c(=O)c3c2cnn3C)cc1 | 2.83%
7 | CC1(C(=O)Nc2ccc3c(c2)OCCO3)CCN1C(=O)Cc1cc(F)ccc1F (configuration not stated) | 20.3%
8 | S=c1[nH]nc2c3c4c(sc3ncn12)CCCC4 | -26.7%
9 | CCOc1ccc(NC(=O)CSc2c3c(nc4ccccc24)CCCC3)cc1 | -11.9%
10 | CC(NC(=O)CN(C)S(=O)(=O)c1ccc(F)cc1)C1CC2CCC1C2 (configuration not stated) | 5.39%
11 | CCC(=O)N1CCc2cc(S(=O)(=O)NC(CC(C)C)C(=O)NCCc3cccc(C)c3)ccc21 (configuration not stated) | -11.4%
12 | CCCCNC(=O)c1cc(-c2ccc(Cl)c(Cl)c2)on1 | 27.6%
13 | CN(C)Cc1c(O)ccc2c(=O)c(-c3ccccc3Cl)coc12 | 14.6%
14 | Cc1ccccc1OS(=O)(=O)c1cccc([N+](=O)[O-])c1 | -19.5%
15 | Cc1nc(SCC(=O)Nc2ccc(C(=O)O)cc2)n[nH]1 | -2.57%
16 | Cc1nc2ccccc2cc1OCc1ccc(F)cc1 | -82.9% (active)
17 | CSc1ccccc1-c1nnc(NC(=O)c2ccc3c(c2)OCCO3)o1 | 21.3%
18 | COc1ccc(CCC(=O)Nc2ccc(Cl)c(S(=O)(=O)N3CCOCC3)c2)cc1OC | -69% (active)
19 | COc1ccccc1C(=O)NCCn1cc(SCc2ccccc2Cl)c2ccccc21 | 20.2%
20 | CC(=O)Nc1ccc(CC#N)cc1 | 26.2%
21 | Cc1cc(NC(=O)COC(=O)COc2ccc(Cl)cc2C)c([N+](=O)[O-])cc1C | 26.5%
22 | CCCOc1ccc(Cc2c(Cl)nc(SC)nc2NC)cc1 | -93.9% (active)
23 | CCc1nn(CC(=O)Nc2cccc(C)c2C)c(=O)c2cc3sccc3n12 | -1.56%
24 | COc1cccc(C(=O)Nc2c3c(nn2-c2cccc(C)c2C)CS(=O)(=O)C3)c1OC | -4.86%

Row | Compound | activity change, negative = inhibition
25 | COc1ccc(NC(=O)Cn2cc(C(=O)c3ccncc3)c(=O)c3cc(C)ccc32)cc1Cl | -8.82%
26 | Cc1ccc(C(=O)CSc2nc(-c3ccccc3)nc3c2CCCC3)c(C)c1 | 2.92%
27 | CCOC(=O)Cn1c(=O)n(C2CCCCC2)c2nc(-c3cccc(OC)c3)nc(C(N)=O)c21 | 18.1%
28 | Cc1nc(N2CCOCC2)sc1C(=O)NN | 0%
29 | CCn1cc2nc(SCc3ccccc3Cl)n(CCc3ccccc3)c(=O)c2n1 | -14.7%
30 | O=C(Nc1ccc2nc(SCC(=O)N3CCc4ccccc43)sc2c1)c1ccccc1F | 26.3%
31 | CCC(=O)N1CCc2cc(Br)cc(S(=O)(=O)Nc3ccc(C)cc3C)c21 | -2.54%
32 | COc1cccc(NC(=O)N2CCC(NC(=O)C(Cc3cccc(C)c3)NC(C)=O)CC2)c1 (configuration not stated) | -66.8% (active)
33 | CCOC(=O)c1cccn1C1C(=O)N(Cc2ccc(OC)cc2)c2c(F)cccc21 (configuration not stated) | -32%
34 | COc1ccc(S(=O)(=O)N2CC3ON=C(c4c(F)cccc4Cl)C3C2)cc1OC (configuration not stated) | -7.48%
35 | CCOC(=O)CN(C(=O)COc1nc(C)cc(C)c1C#N)c1ccc(Cl)cc1 | -1.87%
36 | Cc1cccc(N(C)C(=O)CS(=O)(=O)c2cccc3nsnc23)c1 | -14.6%
37 | CN(c1ccccc1)c1ccc([N+](=O)[O-])c2nonc12 | -75% (active)
38 | Cc1nnc(NC(=O)CSc2nc3c([nH]c4ccccc43)c(=O)n2-c2cccc(Cl)c2)s1 | -12.8%
39 | CCC(=O)N(Cc1cc2ccccc2[nH]c1=O)c1ccc(OC)cc1 | 18.3%
40 | O=C(c1ccco1)N1CCN(C(=O)C2CCCN(S(=O)(=O)c3cccc4nsnc34)C2)CC1 (configuration not stated) | -12.2%
41 | Cc1cc(C)cc(NC(c2nnc(-c3cccc(F)c3)o2)c2ccc(F)cc2Cl)c1 (configuration not stated) | -0.542%
42 | CCCS(=O)(=O)Nc1cccc(-c2cn3ccsc3n2)c1 | -0.309%
43 | CCN(CC)S(=O)(=O)c1ccc2c(c1)N(CC(=O)NCc1ccccc1)C(=O)CS2 | -9.16%
44 | Cc1cc(C)nc(NC(=O)Nc2ccccc2C(F)(F)F)n1 | -62.1% (active)
45 | O=c1oc2ccccc2cc1-c1cn(-c2ccccc2)c(=S)[nH]1 | -86.5% (active)
46 | Cc1nnc(SCC(=O)N2c3ccccc3C(C)(c3ccc(Cl)cc3)CC2(C)C)s1 (configuration not stated) | -74.1% (active)
47 | CCCCN(CC)C(=O)CN(C)S(=O)(=O)c1cccc2nsnc12 | 0.246%
